Several values for one entry are separate records, joined by “and”; a condition that tells them apart may be missing. Identical values can stand only once. Counter-ions that a name gives are not always drawn.
How the values were obtained:
Assay in all cases: cell viability relative to vehicle control; higher = less cytotoxic
Conditions in all cases: 10 µM
K562 = test system: K562
Procedure, shortened: (§1)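 After removal of identity-inconsistent compounds, the Selleck bioactive, kinase and epigenetic probe libraries were screened on CRISPR-edited mutant clones and isogenic wild-type clones of four leukaemia lines. Plates were 384-well, each well holding 2000 cells in 50 µL medium and receiving a single 10 µM acoustically dispensed dose. CellTiter-Glo luminescence was read 48 h later, after the supernatant was taken off. Genedata Screener was used to express viability as percent of the on-plate vehicle control.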

MARIMO = test system: MARIMO
Procedure, shortened: as §1

MOLM14 = test system: MOLM14
Procedure, shortened: as §1

OCI-AML2 = test system: OCI-AML2
Procedure, shortened: as §1

SMILES	cell viability (K562; SRSF2 genotype: SRSF2 P95H/wt)	cell viability (K562; SRSF2 genotype: SRSF2 wt/wt) [%]	cell viability (MARIMO; SRSF2 genotype: SRSF2 P95H/wt) [%]	cell viability (MARIMO; SRSF2 genotype: SRSF2 wt/wt) [%]	cell viability (MOLM14; SRSF2 genotype: SRSF2 P95H/wt) [%]	cell viability (MOLM14; SRSF2 genotype: SRSF2 wt/wt) [%]	cell viability (OCI-AML2; SRSF2 genotype: P95H/wt) [%]	cell viability (OCI-AML2; SRSF2 genotype: wt/wt) [%]
Cn1cc(-c2ccncc2)c(-c2ccc(OCc3ccc4ccccc4n3)cc2)n1	79.8% and 91.7%	91.2	93	90.4	65	71.4	71.5	68
NCC(=O)CCC(=O)O [5-Aminolevulinic acid hydrochloride]	94.7% and 105%	103	109	101	99.1	105	108	96.3
CCOc1cc(N2CCC(O)CC2)ccc1Nc1ncc2c(n1)N(C)c1ccccc1C(=O)N2C	91% and 89.7%	88	73	59.6	62.4	55.3	58.3	67.9
O=C(O)c1c[nH]c2cc(Cl)c(-c3ccc(C4(O)CCC4)cc3)cc12	91.2% and 101%	95.2	92.8	115	106	102	86.5	96.9
Cc1cc(C(=O)Nc2nc3cccc(Cl)c3n2[C@@H]2CCCCN(C(=O)/C=C/CN(C)C)C2)ccn1 [Nazartinib (EGF816, NVS-816)]	74.5% and 75.6%	69.3	27.6	35.6	53	48.9	44.4	56.7
CNC(CC(=O)O)C(=O)O [NMDA (N-Methyl-D-aspartic acid)]	102% and 94.2%	99.7	101	99.5	100	99	94.4	107
C[C@@H]1CC(=O)Nc2cccc(-c3ccc4c(c3)c(-c3cnn(C)c3)nn4C)c2N1	80.2% and 77.7%	81.6	55.1	49.1	32.5	35.8	32.6	47.2
COC(=O)[C@@H]1[C@H]2C[C@H]3c4[nH]c5ccccc5c4CCN3C[C@@H]2CC[C@@H]1O [Yohimbine hydrochloride (Antagonil)]	103% and 98.2%	96.5	95.8	103	95	102	94.9	96.1
O=C1C[C@@H]2[C@@H](CO)[C@H](O)C[C@@H]2O1 [Corey Lactone Diol]	110%	101	105	110	102	108	101	93.3
O=C(O)c1cc(/N=N/c2ccc(S(=O)(=O)Nc3ccccn3)cc2)ccc1O [Sulfasalazine (Azulfidine)]	99% and 96.4%	94.4	96.3	101	93.7	98.9	96.4	103
CN1CCC(=C2c3ccccc3CCc3sccc32)CC1 [Pizotifen malate]	89.7% and 97%	95.2	76.9	83.8	76.5	90.1	81.4	83
OC(c1cc(-c2ccc(Cl)cc2)nc2ccccc12)C1CCCCN1 (stereo not given) [Vacquinol-1]	0.22% and 0.74%	0.11	0.1	0.17	0.03	0.14	0.05	0.39
COC(=O)C1=CO[C@@H](O[C@@H]2O[C@H](CO)[C@@H](O)[C@H](O)[C@H]2O)[C@@H]2[C@@]3(C)O[C@H]3[C@@H](O)[C@]12O [Sesamoside]	101% and 102%	104	102	98.4	109	105	104	107
CCOc1ccccc1OC(c1ccccc1)C1CNCCO1 (stereo not given) [Reboxetine mesylate]	94.5% and 93.4%	90.7	81.9	91.7	92.2	95.8	70.1	97.4
O=C(O)CCCN1CCC(O[C@@H](c2ccc(Cl)cc2)c2ccccn2)CC1 [Bepotastine Besilate]	89.5% and 84.3%	84.8	86.5	97.8	90.9	93.3	82.6	86.2
CC#Cc1cncc(-c2ccc3c(c2)C2(N=C(C)C(N)=N2)C2(CCC(OC)CC2)C3)c1 (stereo not given)	108% and 98.5%	107	100	103	98	98.9	88.8	93.1
CCCCCCCCCCCC(=O)O [Lauric Acid]	91.8% and 82.9%	85.7	89.8	101	92.6	92.1	94.9	96.1
COC(c1ccccc1)(c1ccccc1)[C@H](Oc1nc(C)cc(C)n1)C(=O)O [Ambrisentan]	103% and 96.5%	98.8	95.2	109	102	103	102	105
CCCCc1oc2ccccc2c1C(=O)c1cc(I)c(OCCN(CC)CC)c(I)c1 [Amiodarone HCl]	70.3% and 74.5%	69.9	52.3	58.6	54.8	62.7	42.8	48.5
O=C1NCCc2[nH]c(-c3ccncc3)cc21	50.4% and 42%	63.5	12.7	7.5	1.91	0.86	4.1	14.9

SMILES	cell viability (K562; SRSF2 genotype: SRSF2 P95H/wt)	cell viability (K562; SRSF2 genotype: SRSF2 wt/wt) [%]	cell viability (MARIMO; SRSF2 genotype: SRSF2 P95H/wt) [%]	cell viability (MARIMO; SRSF2 genotype: SRSF2 wt/wt) [%]	cell viability (MOLM14; SRSF2 genotype: SRSF2 P95H/wt) [%]	cell viability (MOLM14; SRSF2 genotype: SRSF2 wt/wt) [%]	cell viability (OCI-AML2; SRSF2 genotype: P95H/wt) [%]	cell viability (OCI-AML2; SRSF2 genotype: wt/wt) [%]
CC1(C)S[C@@H]2[C@H](NC(=O)C(C(=O)O)c3ccccc3)C(=O)N2[C@H]1C(=O)O (stereo not given in full) [Carbenicillin disodium]	93.2% and 88.7%	97.2	90.3	98.8	98.6	95.4	95	93
CC(C)c1cnn2c(NCc3ccccc3-n3cccn3)nc(OC3CCCNC3)nc12 (stereo not given)	5.8% and 12.8%	9.75	0.54	0.75	0.56	0.56	0.46	1.89
Clc1ccc(COC(Cn2ccnc2)c2ccc(Cl)cc2Cl)c(Cl)c1 (stereo not given) [Miconazole nitrate]	68.8% and 61.8%	67.2	70	76.1	57.4	64.3	66.2	63.4
Cc1ccc(NC(=O)c2ccc(CN3CCN(C)CC3)cc2)cc1Nc1nccc(-c2cccnc2)n1 [Imatinib (STI571)]	12.8% and 26.4%	16.5	101	103	85	95	82.6	72.3
CCN(CC)C(=S)SSC(=S)N(CC)CC [Disulfiram (Antabuse)]	42.7% and 53.4%	53.3	14	14.4	27.1	32.5	14	20.8
CNc1cccc(CCOc2ccc3c(c2)CN(CC(F)(F)F)C(=O)[C@H](CC(=O)O)C3)n1	101%	91.5	96.1	102	97.7	98.6	100	106
Nc1ccc(-c2ccc3ncc4ccc(=O)n(-c5cccc(C(F)(F)F)c5)c4c3c2)cn1 [Torin 2]	13.4% and 21.3%	16.9	16.5	20.9	1.07	2.53	1.62	7.04
O=c1cc(-c2ccc(O)c(O)c2)oc2cc(O)cc(O)c12 [Luteolin]	90.8% and 84.6%	85.5	65.7	82.6	53	57	67.3	58.9
CC(NC(=O)c1ccccc1/N=C/c1c(O)ccc2ccccc12)c1ccccc1 (stereo not given) [Sirtinol]	93% and 101%	103	102	98.7	94.7	101	103	102
Cc1cc(/N=N/c2ccc(S(=O)(=O)Nc3ccccn3)cc2)c(N)cc1O	76.8% and 80.2%	79.7	56.9	53.3	36.3	34.8	26.2	48.7
N#Cc1cnc(Nc2cc(NC[C@H]3CNCCO3)c(C(F)(F)F)cn2)cn1	19% and 24.2%	13.3	44.5	54.4	16.4	10.3	14.5	14.1
C=C1C(=O)O[C@H]2[C@H]1CC/C(C)=C/CC[C@@]1(C)O[C@@H]21 [Parthenolide ((-)-Parthenolide)]	18.9% and 9.99%	26.7	8.78	8.07	1.59	0.67	0.71	0.34
COc1cc2c(cc1OC(C)C)[C@H](c1ccc(Cl)cc1)N(c1ccc(N(C)C[C@H]3CC[C@H](N4CCN(C)C(=O)C4)CC3)cc1)C(=O)C2	68.8% and 72.1%	68.4	67.8	71.8	0.15	0.13	0.22	2.94
Cc1nnsc1C(=O)Nc1ccc(-n2nc(C(F)(F)F)cc2C(F)(F)F)cc1	78.2% and 82%	76.3	86.6	98.2	107	99.1	76.6	89.2
CCOC(=O)[C@H](CCc1ccccc1)N[C@H]1CCc2ccccc2N(CC(=O)O)C1=O [Benazepril hydrochloride]	109% and 106%	108	101	111	95.9	98.9	93.3	102
CC[C@H](C)n1cc(C)c2c(C(=O)NCc3c(C)cc(C)[nH]c3=O)cc(-c3ccc(N4CCNCC4)nc3)cc21	78.3% and 82.1%	78.2	80.9	94.6	81.6	81.7	68	75.4
CCn1c(N)c(C(=O)NC)c(=O)c2ccc(C#CC(C)(O)COC)nc21 (stereo not given)	105% and 99.5%	97.9	87.4	93.7	48.1	55.5	64.6	64.6
COc1ccc(C[C@@H]2c3cc(OC)c(OC)cc3CC[N@+]2(C)CCC(=O)OCCCCCOC(=O)CC[N@@+]2(C)CCc3cc(OC)c(OC)cc3[C@H]2Cc2ccc(OC)c(OC)c2)cc1OC [Cisatracurium besylate (Nimbex)]	93.3% and 95.8%	92.4	79	94	70.7	93	99.5	111
CC(=O)OCC(=O)[C@@]12N=C(C)O[C@@H]1C[C@H]1[C@@H]3CCC4=CC(=O)C=C[C@]4(C)[C@H]3[C@@H](O)C[C@@]12C [Deflazacort (Calcort)]	98.4% and 102%	103	95	109	103	97	91.4	114
O=C(O)c1cc(O)c2c(c1)[C@@H]([C@H]1c3cc(C(=O)O)cc(O)c3C(=O)c3c(O[C@@H]4O[C@H](CO)[C@@H](O)[C@H](O)[C@H]4O)cccc31)c1cccc(O[C@@H]3O[C@H](CO)[C@@H](O)[C@H](O)[C@H]3O)c1C2=O [Sennoside B]	75.3% and 75.2%	81.5	79.3	88.2	76.2	75.6	77.4	87.7

From the supplement of paper PMC10981050
